Bioassay records as filed in PubChem.
Coupling enz: counter-screen for Giardia aldolase inhibitors: coupling enzyme system; coupling enzyme system counterscreen, AmpLite Red fluorescence; actives 0.67% (n = 290,000); activity change, negative = inhibition, % at 58.2 µM, hits read low; in the data active means activity change below about -30%
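First, compound is pin-transferred into glyceraldehyde-3-phosphate coupling-enzyme reagent at 57.5 uM final and held 10 min at RT. Next, substrate, coupling system and AmpLite Red are added. After 20 min RT, fluorescence (525/598 nm) is read.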
JMJD2E inh: blocks human JMJD2E demethylase activity | B2RXH2 | JMJD2E catalytic domain, FDH-coupled NADH fluorescence (FDH is formaldehyde dehydrogenase) | Potency, µM (highest dose often 57.1 µM), for the others: top-dose activity change, negative = inhibition, hits mostly inhibitors | actives 1.6% (n = 230,000) | AID 2147; active means well fitted inhibition curve with a large enough effect, not every such curve was filed as active; inconclusive means small, poorly fitted or top-dose-only effect, or another doubt; inactive means no such curve, though single readings can be large or run the other way;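 further: potency means the concentration at half of the fitted maximal effect; 0% = wells with enzyme and -100% = buffer wells without enzyme; nearly all actives have a fitted effect of over 50% in size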
Target sequence (B2RXH2 1-337 limits assumed): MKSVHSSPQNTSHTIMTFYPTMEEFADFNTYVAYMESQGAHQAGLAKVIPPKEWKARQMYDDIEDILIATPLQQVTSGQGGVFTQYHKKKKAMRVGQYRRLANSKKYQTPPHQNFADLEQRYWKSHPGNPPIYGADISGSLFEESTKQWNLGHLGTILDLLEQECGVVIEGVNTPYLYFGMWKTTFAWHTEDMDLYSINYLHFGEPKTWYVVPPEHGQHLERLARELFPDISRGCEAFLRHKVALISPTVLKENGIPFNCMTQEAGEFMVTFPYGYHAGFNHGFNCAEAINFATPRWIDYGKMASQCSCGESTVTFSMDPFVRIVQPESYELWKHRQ
Tau fluor cs: counter-screen for tau fibril formation inhibitors. tau K18 P301L Alexa594 fluorescence, heparin fibrillization. Potency, µM (series often up to 57.7 µM), inactives show at the top dose activity change, negative = decrease. actives 0.93% (n = 280,000). AID 1463; further: potency means the concentration at half of the fitted maximal effect; nearly all actives have a fitted effect of over 55% in size
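Human tau K18 P301L (15 uM unlabeled, 0.24 uM Alexa 594-labeled) in 100 mM sodium acetate pH 7 with 20 uM heparin, 6 hr at 37 C. ThT 30 uM added, 1 hr ambient; Alexa 594 FP and total fluorescence read at 555/632 nm.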
Sfp inh: inhibitors of Bacillus subtilis Sfp phosphopantetheinyl transferase; AID 1490; Biochemical Sfp PPTase activity, qHTS; Q9F4F7; actives 3.5% (n = 310,000); Potency, µM, without a hit: largest response in the series, negative = inhibition, usual class: inhibitors;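 further: the enzyme is Sfp with the accession as filed and its product quenches rhodamine fluorescence; potency means the concentration at half of the fitted maximal effect; 0% = enzyme reaction without inhibitor and -100% = no enzyme wells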
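Step 1, compound plus 15 nM Sfp-PPTase, 15 min, room temperature. Step 2, add rhodamine-CoA (5 uM) and BHQ-2-YbbR (12.5 uM). Step 3, read 525/598 nm fluorescence at 0 and 30 min.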
Tau fibril FP: inhibitors of human tau fibril formation | P10636 | K18 P301L tau heparin fibrillization, Alexa594 FP, 6 h | Potency, µM (titrated, usually from 57.7 µM), without a hit: top-dose activity, negative = inhibition, actives largely listed as inhibitors | actives 0.39% (n = 280,000); further: potency means the concentration at half of the fitted maximal effect; nearly all actives have a fitted effect of over 55% in size
Target sequence (P10636 561-689 P618L limits assumed): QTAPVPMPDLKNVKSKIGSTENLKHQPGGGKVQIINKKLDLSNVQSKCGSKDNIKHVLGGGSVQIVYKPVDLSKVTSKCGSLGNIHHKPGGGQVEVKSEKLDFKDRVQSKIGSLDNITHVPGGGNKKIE
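Read-out: fluorescence polarization of Alexa 594-labeled tau (0.24 uM), 555 nm excitation, 632 nm emission. Mixtures held 15 uM unlabeled K18 P301L, compound and 20 uM heparin, pH 7 acetate buffer, incubated 6 hr at 37 C.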
Tau ThT inhib: blocks human tau fibril formation measured by thioflavin T; recombinant tau K18 P301L (four-repeat tau fragment), heparin-induced fibrillization, ThT fluorescence; Potency, µM (series often up to 57.4 µM), inactives show at the highest dose activity, negative = inhibition, most hits filed as inhibitors; actives 2.1% (n = 270,000); AID 1460; further: potency means the concentration at half of the fitted maximal effect; nearly all actives have a fitted effect of over 55% in size
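Heparin-induced (20 uM) aggregation of recombinant human K18 P301L tau, 15 uM unlabeled with 0.24 uM labeled, pH 7 acetate buffer, 6 hr at 37 C with compound. Fibrils quantified by 30 uM ThT fluorescence after 1 hr ambient incubation.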
* = called active by the depositor; [ ] = dose if it differs, or a comment. Shown are actives, neighbours in structure and some others; about 5.3% of the full set was active somewhere. Unless noted, the call rests on the fitted dose curve; in most records, active means well fitted curve in the direction sought with a large enough effect; inconclusive means small, poorly fitted or top-dose-only effect, or another doubt; inactive means no such curve, though single readings can be large; an effect the other way counts as inactive or inconclusive. Unless noted, on the % scale 0 is the no-effect control and ±100 the full control effect.

Screening O=C(O)c1ccc(-c2nc(-c3ccc(Cl)c(Cl)c3)cs2)cc1 returned Coupling enz 1, JMJD2E inh inconclusive, Tau fluor cs -11%, Sfp inh -16%, Tau fibril FP -6% and Tau ThT inhib -8%.
COc1ccc(Oc2ncc3ncc(=O)n(C[C@H]4CCCO4)c3n2)cc1 was read as Coupling enz -5 and Sfp inh -12%.
COC(=O)/C(=C/c1cn(C)c2ccccc12)[N+](=O)[O-] was read as Coupling enz -18, JMJD2E inh 2%, Tau fluor cs -7%, Sfp inh 56µM*, Tau fibril FP -3% and Tau ThT inhib -20%.
O=C(O)CN1C(=O)/C(=C\c2ccc(OC(=O)c3ccco3)cc2)SC1=S was read as Coupling enz 10 and Sfp inh 45µM*.
Screening CN(C)c1ccc(/C=N/NC(=O)c2cnc3ccccc3c2)cc1 returned Coupling enz 0, JMJD2E inh 5%, Tau fluor cs -22%, Sfp inh 10%, Tau fibril FP -2% and Tau ThT inhib 0.63µM*.
Screening Cc1ocnc1C(=O)Nc1ccc(Cl)cc1 returned Coupling enz -14, JMJD2E inh inconclusive, Tau fluor cs -11%, Sfp inh -7%, Tau fibril FP 2% and Tau ThT inhib -9%.
Screening COc1ncc2nc(-c3cc(F)cc(F)c3)c(=O)n(CCc3ccccc3)c2n1 returned Coupling enz -5 and Sfp inh inconclusive.
COc1ccc(C(=O)Nc2ccc3nc4c(c(Nc5ccc(OC)c(OC)c5)c3c2)CCCC4)c(OC)c1 was read as Tau fluor cs -20%, Tau fibril FP 0% and Tau ThT inhib inconclusive.
Screening O=C(NCc1ccccc1Cl)C(=O)NCC(c1cccs1)S(=O)(=O)c1cccs1 (stereo unspecified) returned Tau fluor cs -16%, Tau fibril FP -11% and Tau ThT inhib -9%.
O=C1C(=C(c2ccccc2)c2ccccc2)Nc2ccccc21 was read as Coupling enz -2, JMJD2E inh 6%, Tau fluor cs inconclusive, Sfp inh 3%, Tau fibril FP -11% and Tau ThT inhib 16µM*.
COc1ccc(Cc2nnc(NN)[nH]c2=O)cc1OC was read as Coupling enz -2 and Sfp inh 45µM*.
Cc1ccc(NS(=O)(=O)c2ccc3nc(-c4ccccc4)[nH]c3c2)c(Cl)c1 was read as Tau fluor cs inconclusive, Tau fibril FP 14µM* and Tau ThT inhib 12%.
For O=C(Nc1ncc2c(n1)CC(c1ccco1)CC2=O)c1ccco1 (stereo unspecified) the results were Coupling enz -4, JMJD2E inh -10%, Tau fluor cs -8%, Sfp inh 32µM*, Tau fibril FP 3% and Tau ThT inhib inconclusive.
`COc1ccc(-c2csc(Nc3ccc(S(N)(=O)=O)cc3)n2)cc1` gave Coupling enz 3, JMJD2E inh -13%, Tau fluor cs 13µM*[quencher], Sfp inh inconclusive, Tau fibril FP inconclusive and Tau ThT inhib inconclusive.
`Cn1c(CNC(=O)CSc2nc(-c3ccccc3F)nc3cc(=O)[nH]n23)nc2ccccc21` gave Tau fluor cs -3%, Tau fibril FP 2% and Tau ThT inhib -5%.
NNC(=S)Nc1cccc(-c2n[nH]c(=S)o2)c1 was read as Coupling enz 3, JMJD2E inh inconclusive, Tau fluor cs -9%, Sfp inh 79µM* and Tau fibril FP 9%.
Screening COc1ccc(NC(=O)c2c(C)oc3ccc(O)c(CN4CCCCCC4)c23)cc1Cl returned Tau fluor cs -22%, Tau fibril FP -1% and Tau ThT inhib -11%.
`O=S1(=O)[C@H]2C[C@@H]3C=C[C@@]2(CN1Cc1cccc(F)c1)O3` gave Coupling enz 0 and Sfp inh 11%.
`Cc1ccc(C=Nc2ccccc2C(N)=O)o1` gave Coupling enz -10, JMJD2E inh 2%, Tau fluor cs -4%, Sfp inh -50%, Tau fibril FP 4% and Tau ThT inhib -15%.
`Cc1ccc(C(=O)Nc2sc(C)c(-c3ccccc3)c2C(N)=O)cc1[N+](=O)[O-]` gave Coupling enz -7, JMJD2E inh -8%, Tau fluor cs -19%, Sfp inh 45µM*, Tau fibril FP -11% and Tau ThT inhib -6%.
Cc1ccc2ncc3c(-c4ccccc4)nn(CC(=O)NC4CCCCC4)c3c2c1 was read as Tau fluor cs -3%, Tau fibril FP -6% and Tau ThT inhib 5%.
`Cc1cc(Nc2ccc(Cl)cc2)nc(NCc2ccccc2)n1` gave Coupling enz -6, JMJD2E inh inconclusive, Tau fluor cs 18µM*[quencher], Sfp inh 20µM*, Tau fibril FP inconclusive and Tau ThT inhib -18%.
`CCC(C)(C)n1nnnc1C(c1ccc(O)cc1)N1CCc2ccccc2C1` (stereo unspecified) gave Coupling enz 5, JMJD2E inh -6%, Tau fluor cs -14%, Sfp inh 14µM*, Tau fibril FP 3% and Tau ThT inhib inconclusive.
For CCOc1ccc(Cn2c(O)cc(=O)[nH]c2=O)cc1 the results were Coupling enz 7, JMJD2E inh inconclusive, Tau fluor cs -22%, Sfp inh 50µM*, Tau fibril FP inconclusive and Tau ThT inhib 16µM*.
Screening CSc1cnn(-c2ccccc2)c(=O)c1SC returned Coupling enz -6, JMJD2E inh 2%, Tau fluor cs 2%, Sfp inh 79µM*, Tau fibril FP -6% and Tau ThT inhib -4%.
